The sample as a whole holds a higher share of hits than the screen did.
GLA spleen mod = inhibits or activates alpha-galactosidase in human spleen homogenate; 0.008% of 240,000 active; human spleen homogenate, 4MU-alpha-Gal fluorescence, 40 min; Potency, µM (series often up to 80 µM), without a hit: at the top dose activity change, negative = inhibition, most hits filed as inhibitors;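 also: potency is read from the fitted curve at half-maximal effect; 0% = enzyme with vehicle and -100% = no enzyme basal signal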
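Fluorogenic readout (Ex 365/Em 440 nm) of 4-methylumbelliferone released from 1 mM 4-MU-alpha-galactoside by spleen homogenate, 40 min at 37C, pH 5.0. Data normalized to no-enzyme and enzyme controls; Hill-equation AC50 from compound titrations.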
GAA spleen mod = lysosomal alpha-glucosidase (human) modulation. P10253. Potency, µM (titrated, usually from 79.9 µM), inactives show at the highest dose activity change, negative = inhibition, hits mostly inhibitors. human spleen homogenate, 4-MU-alpha-glucoside fluorescence. 0.006% of 240,000 active;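 also: potency is read from the fitted curve at half-maximal effect; 0% = enzyme with vehicle and -100% = no enzyme basal signal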
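Enzyme source: human spleen homogenate, 1 ug/well. Buffer 50 mM citric acid/K phosphate pH 5.0, 0.01% Tween-20. 4-MU-alpha-glucoside 1 mM; 37 C x 40 min; NaOH/glycine stop; fluorescence.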
GAA glycogen mod = inhibitors or activators of human alpha-glucosidase glycogen cleavage; Potency, µM (series often up to 76.4 µM), for the others: at the top dose activity change, negative = inhibition, usual class: inhibitors; P10253; 0.38% of 300,000 active; recombinant GAA, glycogen substrate, Amplex Red glucose oxidase fluorescence;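 also: potency is read from the fitted curve at half-maximal effect; 0% = full enzyme reaction and -100% = no-enzyme basal signal; the screen sought inhibitors and activators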
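Recombinant human enzyme (4 nM); glycogen substrate; 37 C, 40 min, pH 5.0. Readout: coupled glucose oxidase/Amplex Red fluorescence.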
GAA inhib = blocks human lysosomal alpha-glucosidase. P10253. purified human GAA, 4-MU-alpha-glucoside fluorescence. Potency, µM (doses to about 76.9 µM), for inactives: top-dose activity change, negative = inhibition, hits mostly inhibitors. 0.005% of 200,000 active. AID 1466;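 also: potency is read from the fitted curve at half-maximal effect; plate controls were uninhibited enzyme wells for no effect and no-enzyme background for full effect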
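Compounds are titrated up to 77 uM against 4 nM human enzyme. Substrate 4-methylumbelliferyl-alpha-D-pyranoside (400 uM) reacts 20 min at room temperature in pH 5.0 buffer; liberated 4-methylumbelliferone is read at 440 nm.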
GLA inh pH 4.5 = alpha-galactosidase A (human) inhibition, pH 4.5; P06280; purified enzyme, 4-MU-alpha-Gal fluorescence, pH 4.5; activity change, negative = inhibition, % at 105 µM; 230,000 tested, under 10 active; AID 1467;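 also: 0% = full activity with enzyme and -100% = basal without enzyme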
Target sequence (P06280 whole entry, looked up): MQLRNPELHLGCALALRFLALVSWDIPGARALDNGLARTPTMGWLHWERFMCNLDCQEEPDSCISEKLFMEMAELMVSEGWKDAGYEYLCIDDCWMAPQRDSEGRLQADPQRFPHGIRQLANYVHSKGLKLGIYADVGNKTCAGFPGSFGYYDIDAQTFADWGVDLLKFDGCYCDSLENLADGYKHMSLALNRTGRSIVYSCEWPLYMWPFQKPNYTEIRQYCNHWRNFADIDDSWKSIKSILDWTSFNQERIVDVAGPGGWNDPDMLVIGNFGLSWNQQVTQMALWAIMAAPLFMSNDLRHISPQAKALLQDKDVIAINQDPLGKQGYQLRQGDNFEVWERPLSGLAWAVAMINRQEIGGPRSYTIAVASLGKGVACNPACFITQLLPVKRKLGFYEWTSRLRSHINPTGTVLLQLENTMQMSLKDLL
* hit, by the source's call; ? = inconclusive; · = not tested or not shown; [ ] = dose if it differs, or a comment. Calls follow the shape of the dose curve; as a rule, active = well fitted curve in the direction sought with a large enough effect; inconclusive = small, poorly fitted or top-dose-only effect, or another doubt; inactive = no such curve, though single readings can be large; an effect the other way counts as inactive or inconclusive.

SMILES | GLA spleen mod | GAA spleen mod | GAA glycogen mod | GAA inhib | GLA inh pH 4.5
NCCCCCCNc1nc2c(N)ncnc2n1[C@@H]1O[C@@H]2COP(=O)(O)O[C@H]2[C@H]1O | 2% | -1% | · | · | ·
CCOC(=O)CNc1c(-c2ccc(F)cc2)nc2cnccn12 | 11% | -10% | 12µM* | 8% | 12
O=C1c2c(O)cc(O)cc2O[C@H](c2ccc(O)c(O)c2)C1O (some centres undefined) | -13% | 4% | · | · | ·
CCOC(=O)Cc1csc(NC(=O)NC2(C(F)(F)F)Oc3cc(Cl)c(Cl)cc3O2)n1 | -2% | 1% | 8.8µM* | 0% | 5
COc1ccc(-c2cnc(-c3cccnc3)o2)cc1 | 12% | -7% | · | · | 0
C/C(=C\C(=O)c1cccnc1)Nc1ccc(O)cc1 | -6% | -12% | 14µM* | -11% | -15
O=[N+]([O-])c1ccc(N/N=C/c2c[nH]c3ccccc23)cc1 | -12% | -20% | 18µM* | 4% | -1
Fc1ccccc1NC(=S)NNc1ncc(C(F)(F)F)cc1Cl | 1% | -1% | 28µM* | -10% | 2
Oc1cccc(/C=N/N2CCN(c3ccccn3)CC2)c1 | 0% | 0% | ? | · | -7
O=C(COc1ccc2ccccc2c1)NNC(=O)Cc1ccccc1 | -8% | -12% | 9% | -1% | -2
O=C1CCC/C1=C/Nc1ccc(Cl)cc1 | -2% | -1% | -9% | 1% | -5
Cc1ccc2nc3c(c(Nc4ccc(O)cc4)c2c1)CCC3 | · | · | 13µM* | · | ·
Cc1cc(-c2ccc(N=Nc3ccc4c(S(=O)(=O)O)cc(S(=O)(=O)O)c(N)c4c3O)c(C)c2)ccc1N=Nc1ccc2c(S(=O)(=O)O)cc(S(=O)(=O)O)c(N)c2c1O | 10% | 1% | · | · | -8
Cc1ccc(CC(=O)Nc2ccc(C(=O)N3CCOCC3)cc2)cc1 | · | · | -3%[76.3 µM] | · | ·
Nc1ccc(Nc2nc3ccccc3[nH]2)cc1 | · | · | 0%[76.3 µM] | · | ·
CCOC(=O)CN=C1CC(C)(C)CC2=C1Sc1ncnc(N(C)C)c1N2 | 6% | -1% | 28µM* | 0% | 0
O=C(CN1CCN(c2ccc(O)cc2)CC1)N1CCc2ccccc21 | · | · | 5µM* | · | ·
COc1ccc(Nc2c(-c3ccc(C)o3)nc3cc(C)ccn23)cc1 | · | · | 5.6µM* | · | ·
CCCCCn1c(CN2CCN(c3cccc(Cl)c3)CC2)nc2c1c(=O)n(C)c(=O)n2C | 5% | -1% | -11% | ? | -8
O=C(CN1CCN(c2ccc(O)cc2)CC1)NC(=O)NCc1ccco1 | 4% | 8% | 3.2µM* | 5% | 7
Cc1ccc(C)c(NC(=S)NNC(=O)c2ccco2)c1 | 9% | 0% | 22µM* | 0% | -9
CC(=O)c1cc2c(O)c(O)ccc2o1 | 2% | -7% | 31µM* | 0% | 2
CCc1c(C(=O)NNC(=S)NC2CCCCC2)csc1C | 4% | 8% | 35µM* | -2% | -24
O=C(NNc1c2ccccc2nc2ccccc12)c1ccc(O)cc1 | 3% | 1% | 11µM* | 7% | -9
Cc1oc2c(O)c(O)ccc2c(=O)c1-c1cnn(-c2ccccc2)c1 | 10% | -13% | 5.6µM* | -15% | 2
SMILES | GLA spleen mod | GAA spleen mod | GAA glycogen mod | GAA inhib | GLA inh pH 4.5
COC(=O)Nc1ccc(S(=O)(=O)Nc2ccc(O)cc2)cc1 | -1% | -1% | 32µM* | -1% | 6
Oc1ccc(C2Oc3cc(O)cc(O)c3CC2O)cc1 (centres undefined) | 16% | 5% | · | · | 7
COc1ccc(-c2cnnc(N/N=C/c3ccc(O)c(O)c3)n2)cc1 | -5% | -9% | 11µM* | -2% | -7
Cc1cc(C(F)(F)F)nn1CC(=O)NNC(=S)Nc1ccc(F)cc1 | 4% | 0% | 40µM* | 0% | -1
CC(C)C[C@H](NC(=O)[C@H](CCCCN)NC(=O)[C@H](CCC(N)=O)NC(=O)[C@H](Cc1cnc[nH]1)NC(=O)[C@H](Cc1cnc[nH]1)NC(=O)[C@@H](N)C(C)C)C(=O)N[C@H](C(=O)N[C@@H](Cc1ccccc1)C(=O)N[C@@H](Cc1ccccc1)C(=O)N[C@@H](C)C(=O)N[C@@H](CCC(=O)O)C(=O)N[C@@H](CC(=O)O)C(=O)N[C@H](C(=O)NCC(=O)N[C@@H](CO)C(=O)N[C@@H](CC(N)=O)C(=O)N[C@@H](CCCCN)C(=O)O)C(C)C)C(C)C | -15% | -4% | · | · | ·
COc1cccc(OCC(=O)NNC(=S)Nc2ccc(Cl)cc2Cl)c1 | 12% | 8% | 56µM* | 8% | -1
N#Cc1c(NC(NC(=O)c2ccco2)C(=O)c2ccccc2)sc2c1CCCC2 (centres undefined) | 0% | -1% | 22µM* | -8% | -10
O=[N+]([O-])c1ccccc1NC(=S)N/N=C/c1ccc(O)c(O)c1 | -9% | -6% | 3.5µM* | -7% | 3
O=C(O)COc1cccc2c1CCC=C2CCO/N=C(\c1ccccc1)c1cccnc1 | 20% | -11% | · | · | ·
C/C1=C\[C@@H](O)C(C(C)C)C(OC(=O)c2ccc(O)cc2)C/C(C)=C/CC1 (some centres undefined) | -9% | 5% | · | · | ·
CSc1ccc(-c2nc3cnccn3c2Nc2ccc3c(c2)OCO3)cc1 | -4% | -4% | 22µM* | -28% | -26
CCn1c(SCC(=O)c2ccc3c(c2)Cc2ccccc2-3)nnc1-c1ccc(N)cc1 | -3% | -5% | 2% | -3% | 2
Clc1ccc(-c2nc3cnccn3c2NC2CCCC2)cc1 | 9% | 2% | ? | -3% | 1
CC(C)CC1Nc2ccc(C(=O)NCCCN3CCCCC3C)cc2NC1=O (centres undefined) | · | · | 13µM* | · | ·
Cc1ccc(S(=O)(=O)N2CCN(CC(=O)N/N=C\c3ccc(O)c(O)c3)CC2)cc1 | -18% | ? | 6.3µM* | · | 4
COc1cc(C2CC(=O)Oc3c2c(=O)[nH]c2ccccc32)cc(OC)c1OC (centres undefined) | · | · | 50µM* | · | ·
Nc1[nH]nc2nc3ccccc3cc12 | 6% | -4% | ? | -1% | -1
CC[C@H]1C(c2cccc(Cl)c2)=NN(c2ccccc2)[C@@H]1CO | 9%[119 µM] | 4%[119 µM] | · | · | ?
O=C(COc1ccc2c(-c3ccccc3)cc(=O)oc2c1)N[C@@H](Cc1c[nH]c2ccc(O)cc12)C(=O)O | · | · | 2.2µM* | · | ·
O=C(CCC(=O)N1CCN(c2ccc(O)cc2)CC1)c1cccs1 | 4% | 0% | 11µM* | · | 8
O=c1cc(-c2ccc(O)c(O)c2)oc2ccccc12 | -9% | 1% | · | · | 5
CSCC[C@@H]1NC(=O)[C@@H](NC(=O)[C@H](CCCNC(=N)N)NC(=O)[C@H](CC(C)C)NC(=O)[C@H](CCSC)NC(=O)[C@H](CC(=O)O)NC(=O)[C@H](Cc2ccccc2)NC(=O)[C@@H](N)CC(=O)O)CSSC[C@@H](C(=O)N[C@@H](Cc2c[nH]c3ccccc23)C(=O)N[C@@H](CCC(N)=O)C(=O)N[C@@H](Cc2ccc(O)cc2)C(=O)O)NC(=O)[C@@H]2CCCN2C(=O)[C@H](CCCNC(=N)N)NC(=O)[C@H](Cc2ccccc2)NC(=O)[C@H](C(C)C)NC(=O)[C@H](CCCNC(=N)N)NC(=O)CNC(=O)[C@H](CC(C)C)NC1=O | 9% | 5% | · | · | ·
COc1ccc(C(=O)c2ccccc2)c2c(O)ccc(C(=O)c3ccccc3)c12 | 6% | 5% | -3% | -5% | 5
NC(=O)c1c(NC(NC(=O)c2ccco2)C(=O)c2ccc(Cl)cc2)sc2c1CCCC2 (centres undefined) | -7% | -17% | -1% | -12% | -3
CSCC[C@@H](N)C(=O)O | 0% | -1% | · | · | ·
Cc1cccc(-c2ccc(C=Nc3c(C)n(C)n(-c4ccccc4)c3=O)o2)c1 | 6% | 4% | 4µM* | -16% | 0
Cc1ccn2c(Nc3ccc4c(c3)OCO4)c(-c3ccc(C)o3)nc2c1 | · | · | 4µM* | · | ·
O=C(COc1cccc(Cl)c1)NNC(=S)Nc1ccccc1 | 12% | 3% | ? | 4% | 5
O=C1CC(c2ccc(F)cc2)c2c(c3ccccc3[nH]c2=O)O1 (centres undefined) | · | · | 13%[76.3 µM] | · | ·

Source: PubChem BioAssay (National Center for Advancing Translational Sciences (NCATS))
